This experiment deals with VDR:RXRa (NR concentration 270 nM, RXRa partner concentration 90 nM). Briefly: PBM binding z-score (relative to random genomic background probes); higher = stronger binding; sequences stand for … in GC…GCGATTGACAGCGTAGAATGAAGG
The protocol: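 Protein-binding microarray (Agilent 4x180K custom design, double-stranded 60-nt probes: 5' GC cap, 34-nt variable region, 24-nt constant primer region; full probe sequence given). Purified or IVT nuclear receptor:RXRα heterodimers (3:1 NR:RXRα, mostly 270:90 nM) or homodimers were incubated for 1 h in PBS with 2% milk and no ligand, then detected with Alexa488 antibodies. Fluorescence from o1-orientation probes (~5 replicates averaged) was converted to z-scores against 500 random hg19 background probes. Variable regions are seed direct-repeat (DR0–DR5) sites, all their single-nucleotide variants and half-site ablations.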
For the sequence CAAACTAGCTCACAGAGGTCAAAGTCCGTGCGTA, the PBM binding z-score worked out at 5.02.

CGTCCATGGTCAATGCTAGGTCAGTGAAAGCATT displayed a PBM binding z-score of 0.204.

For CGAACTAGATCATTGACAGGACAGTGAATAGTAA, the PBM binding z-score amounted to 0.158.

For ATCTCTTGGTAAAAGTTCAGTGAATCCCGAGGAT, the PBM binding z-score was determined as 1.14.

For the sequence GCTAGTTGGTCAGTAAAAGGACACACACCGGTCG, the PBM binding z-score was -0.213.

TCTCGGAGGACACGAAGCTCAGAGCTTTCCAGAG: the PBM binding z-score was -0.415.

In turn, CCTAGGAGGACAACAGGAGGTCAGAGCTGCCAGA displayed a PBM binding z-score of 2.09.

Sequence TCTAGCAGGCCAGAGGGTAACTCAAGAGGTACGG came in with a PBM binding z-score of -0.204.

Regarding CCTCGGAGGACAGATGGTCAGAGCTGTCCGCTTT, the PBM binding z-score is -0.581.

Sequence CCTAGTTTGTCAAGGTCACACACGCTATAGGTAC gave a PBM binding z-score of 4.46.

TCTATTAGTTGATCAGGGCAACCGAAACAGCGGA displayed a PBM binding z-score of 0.669.

For the sequence AGCGAAAGGTCGTGAGGTGAGTATACAGAAAGGC, the PBM binding z-score worked out at 3.51.

For AGAACGAGTGCACGCTGAGTTGATAGCAGAGTAG, the PBM binding z-score turned out to be 2.1.

As to CTACCCAGGTGAACAAGGTCGTTGATTACTATTC, the PBM binding z-score turned out to be 5.31.

As to ATCTCTAGGTAACACGTTCAGTGAAAGAGAGGAC, the PBM binding z-score was determined as 0.339.

With ATCGAAAGGTTGTGAGGTGAGTATACAGAAAGGC, the PBM binding z-score was found to be 0.652.

Turning to CCTACTGGGCCAAAGGTCATTGTTTCCAATGCTC, the PBM binding z-score is 4.11.

Regarding CGTCCAAGGTCAAGGTCAGAGAAAGAGACTCGAA, the PBM binding z-score came out at 4.57.

For GCTTGTAGGTCAAGGTTAAGAAAGACTAAGCTAA, the PBM binding z-score came out at 2.3.

On to ACAGACAGGTGAATGAAGGTAACTCAGCTGGACG, for which the PBM binding z-score is -0.131.

In turn, GATACAGCGTCAAGGCCAGAGTACGCGTATTGAT returned a PBM binding z-score of -0.35.

TCGAGTAGGATAGGGGCATTCAGAATGGCGTCGA: the PBM binding z-score is -0.000288.

Take CCTTACGGCTCACGAGGTTATAGCACGACGAGCG: the PBM binding z-score stood at 0.412.

Consider GTACCAAGGTGACTAGGTCGTTGATGAGTAGGCG, for which the PBM binding z-score is 0.346.

As to CAGCCTAGGTCAGGGCCCGTATAGGAGGAACGTT, the PBM binding z-score was found to be 0.0568.

Sequence CCTCGGAGGACAACAGGCGGTCAGAGCTGCCAGA gave a PBM binding z-score of -0.555.

ACAGACAGGGGAGTGAAGGTAACTCAGCTGGACG gave a PBM binding z-score of -0.347.

In the case of ATCGAAAGGTCTTGAGGTGAGTATACAGAAAGGC, the PBM binding z-score amounted to 0.496.

As for CTCGAAAGGTCGTGCTCAAGTGAGTATACCAAAC, the PBM binding z-score came out at 3.13.

For the sequence CCGACTGGGGCAGAAAGGTTAGCATACCATCCGG, the PBM binding z-score came out at 0.00712.

In turn, AGAATGAGTTTATTAAGATCAGGGAATTGCGGTC registered a PBM binding z-score of 2.08.

The sequence GCGACTGGGGCATCAGCAGGTTACTATAACTTAA yielded a PBM binding z-score of 0.0645.

TCTCGGAGGAAACGAAGGTCAGAGCTTTCCAGAG yielded a PBM binding z-score of 0.66.

As to ATCGAAAGGTCGTGAGGTGCGTATACAGAAAGGC, the PBM binding z-score was 6.03.

As for TCACCAAGGTGAAAGGTCGTTGATGCACGCCTTG, the PBM binding z-score is 3.17.

As for TCTCGGAGGACACGAAGGTCAGAGATTTCCAGAG, the PBM binding z-score was determined as 2.26.

GCTTACGGGTCAAACGTTATAGCATGAATAGAAT came in with a PBM binding z-score of 3.74.

TCTTGTAGATCAATAGAGGTTAAAAAAGTGCGCT came in with a PBM binding z-score of 1.94.

CCAGACAGGTGAGAAGGTCACTCAGCCTCGATTA came in with a PBM binding z-score of 2.66.

Consider CCTAGCGGGCCAGGGTCACTCAAGCATTTCGCTT, for which the PBM binding z-score turned out to be 2.36.

The record behind these values is the supplement of paper PMC6555819.
